PubChem BioAssay AID1159580 (chemical genetic matrix, 2015)
In all, about 5,500 compounds went through this assay and about 2,000 (36%) were called active. Not shown: some 18% with an inconclusive outcome. No stated cut-off is given here; in the data, active means normalized growth mostly below about 0.91 (no sharp cut-off); inconclusive means no clear call, values can overlap the other calls; inactive means mostly above about 0.92. Some of the results follow.

Assay: chemical genetic growth profiling, strain panel (AID 1159580);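 further: tested at 20 µM; growth read once vehicle control cultures reached saturation at 30 °C; 1 = growth at the plate median or of vehicle wells; lower values mean less growth of the strain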
Settings: growth OD

Measured: normalized growth

NCCCN
inactive: S. cerevisiae deletion strains, locus YJR066W, strain TOR1, hits give low values 0.933 | S. cerevisiae deletion strains, locus YKL009W, strain mrt4, hits give low values 1.02 | S. cerevisiae deletion strains, locus YKL068W, hits give low values 0.985 | S. cerevisiae deletion strains, locus YKL085W, strain MDH1 (second series), hits give low values 0.984 | S. cerevisiae deletion strains, locus YKL085W, strain MDH1, hits give low values 0.984 | S. cerevisiae deletion strains, locus YKL160W, strain elf1, hits give low values 1.02 | S. cerevisiae deletion strains, locus YKL190W, strain CNB1, hits give low values 0.999 | S. cerevisiae deletion strains, locus YKR001C, strain vps1, hits give low values 1.01 | S. cerevisiae deletion strains, locus YKR026C, strain gcn3, hits give low values 0.986 | S. cerevisiae deletion strains, locus YKR091W, strain srl3, hits give low values 0.998 | S. cerevisiae deletion strains, locus YLL001W, strain dnm1, hits give low values 1 | S. cerevisiae deletion strains, locus YLL026W, hits give low values 0.988 | S. cerevisiae deletion strains, locus YLL041C, strain sdh2, hits give low values 0.987 | S. cerevisiae deletion strains, locus YLR027C, strain aat2, hits give low values 1 | S. cerevisiae deletion strains, locus YLR039C, strain RIC1, hits give low values 1.09 | S. cerevisiae deletion strains, locus YLR058C, strain SHM2, hits give low values 1 | S. cerevisiae deletion strains, locus YLR102C, strain apc9, hits give low values 0.988 | S. cerevisiae deletion strains, locus YLR113W, strain HOG1, hits give low values 1.05 | S. cerevisiae deletion strains, locus YLR221C, strain rsa3, hits give low values 0.959 | S. cerevisiae deletion strains, locus YLR258W, strain gsy2, hits give low values 0.992 | S. cerevisiae deletion strains, locus YLR262C, strain YPT6 (second series), hits give low values 1.02 | S. cerevisiae deletion strains, locus YLR262C, strain YPT6, hits give low values 1.14 | S. cerevisiae deletion strains, locus YLR268W, strain sec22, hits give low values 0.979 | S. cerevisiae deletion strains, locus YLR320W, strain mms22, hits give low values 0.983 | S. cerevisiae deletion strains, locus YLR330W, strain CHS5, hits give low values 0.993 | S. cerevisiae deletion strains, locus YLR342W, strain FKS1 (second series), hits give low values 1.02 | S. cerevisiae deletion strains, locus YLR342W, strain FKS1, hits give low values 0.994 | S. cerevisiae deletion strains, locus YLR357W, strain rsc2, hits give low values 0.978 | S. cerevisiae deletion strains, locus YLR370C, strain arc18, hits give low values 0.967 | S. cerevisiae deletion strains, locus YLR371W, strain rom2, hits give low values 0.961 | S. cerevisiae deletion strains, locus YLR384C, strain iki3, hits give low values 0.993 | S. cerevisiae deletion strains, locus YLR418C, strain cdc73, hits give low values 1.03 | S. cerevisiae deletion strains, locus YML016C, strain PPZ1, hits give low values 0.994 | S. cerevisiae deletion strains, locus YML032C, strain rad52, hits give low values 1.02 | S. cerevisiae deletion strains, locus YML120C, strain ndi1, hits give low values 0.992 | S. cerevisiae deletion strains, locus YML124C, strain tub3, hits give low values 0.99 | S. cerevisiae deletion strains, locus YMR058W, strain fet3, hits give low values 0.994 | S. cerevisiae deletion strains, locus YMR078C, strain ctf18, hits give low values 0.972 | S. cerevisiae deletion strains, locus YMR125W, strain sto1, hits give low values 0.97 | S. cerevisiae deletion strains, locus YMR129W, hits give low values 0.991 | S. cerevisiae deletion strains, locus YMR205C, strain PFK2, hits give low values 1.02 | S. cerevisiae deletion strains, locus YMR223W, strain ubp8, hits give low values 1.01 | S. cerevisiae deletion strains, locus YMR231W, strain pep5, hits give low values 0.946 | S. cerevisiae deletion strains, locus YMR307W, strain GAS1, hits give low values 1.1 | S. cerevisiae deletion strains, locus YNL067W, strain RPL9B, hits give low values 1.01 | S. cerevisiae deletion strains, locus YNL071W, strain lat1, hits give low values 0.985 | S. cerevisiae deletion strains, locus YNL183C, strain NPR1, hits give low values 0.969 | S. cerevisiae deletion strains, locus YNL209W, strain ssb2, hits give low values 0.993 | S. cerevisiae deletion strains, locus YNL233W, strain BNI4, hits give low values 1.01 | S. cerevisiae deletion strains, locus YNL248C, strain rpa49, hits give low values 0.993 | S. cerevisiae deletion strains, locus YNL250W, strain rad50, hits give low values 0.979 | S. cerevisiae deletion strains, locus YNL271C, strain bni1, hits give low values 0.99 | S. cerevisiae deletion strains, locus YNL298W, strain CLA4, hits give low values 1.01 | S. cerevisiae deletion strains, locus YNL307C, strain MCK1, hits give low values 0.985 | S. cerevisiae deletion strains, locus YNL322C, strain KRE1 (second series), hits give low values 0.962 | S. cerevisiae deletion strains, locus YNL322C, strain KRE1, hits give low values 0.996 | S. cerevisiae deletion strains, locus YNR049C, strain mso1, hits give low values 0.988 | S. cerevisiae deletion strains, locus YNR052C, strain pop2, hits give low values 0.992 | S. cerevisiae deletion strains, locus YOL006C, strain TOP1, hits give low values 1.08 | S. cerevisiae deletion strains, locus YOL012C, strain htz1 0.761 | S. cerevisiae deletion strains, locus YOL147C, strain pex11, hits give low values 0.997 | S. cerevisiae deletion strains, locus YOR001W, strain rrp6, hits give low values 0.951 | S. cerevisiae deletion strains, locus YOR061W, strain CKA2, hits give low values 0.997 | S. cerevisiae deletion strains, locus YOR069W, strain VPS5, hits give low values 0.993 | S. cerevisiae deletion strains, locus YOR070C, strain gyp1, hits give low values 0.999 | S. cerevisiae deletion strains, locus YOR080W, strain dia2, hits give low values 0.97 | S. cerevisiae deletion strains, locus YOR083W, strain WHI5, hits give low values 1.02 | S. cerevisiae deletion strains, locus YOR106W, strain vam3, hits give low values 0.995 | S. cerevisiae deletion strains, locus YOR136W, strain idh2, hits give low values 0.974 | S. cerevisiae deletion strains, locus YOR144C, strain elg1, hits give low values 0.993 | S. cerevisiae deletion strains, locus YOR184W, strain ser1, hits give low values 1.01 | S. cerevisiae deletion strains, locus YOR231W, strain MKK1, hits give low values 0.987 | S. cerevisiae deletion strains, locus YOR265W, strain rbl2, hits give low values 0.99 | S. cerevisiae deletion strains, locus YOR270C, strain vph1, hits give low values 0.974 | S. cerevisiae deletion strains, locus YOR290C, strain snf2, hits give low values 0.991 | S. cerevisiae deletion strains, locus YOR316C, strain cot1, hits give low values 0.987 | S. cerevisiae deletion strains, locus YPL051W, strain arl3, hits give low values 0.984 | S. cerevisiae deletion strains, locus YPL078C, strain atp4, hits give low values 1 | S. cerevisiae deletion strains, locus YPL106C, strain sse1, hits give low values 0.996 | S. cerevisiae deletion strains, locus YPL240C, strain hsp82, hits give low values 0.986 | S. cerevisiae deletion strains, locus YPL241C, strain CIN2, hits give low values 1 | S. cerevisiae deletion strains, locus YPL256C, strain CLN2, hits give low values 0.988 | S. cerevisiae deletion strains, locus YPR119W, strain clb2, hits give low values 0.986 | S. cerevisiae deletion strains, locus YPR141C, strain kar3, hits give low values 0.985 | S. cerevisiae deletion strains, locus YPR163C, strain tif3, hits give low values 0.986 | S. cerevisiae deletion strains, locus YPR167C, strain met16, hits give low values 0.999 | S. cerevisiae deletion strains, strain wtn01, hits give low values 0.96 | S. cerevisiae strains, strain wild type, hits give low values 1
